Over roughly 13,000 compounds, “IFI” has its median near 4; the highest 2% begin near 17. Only a selection was taken, and the highest values are over-represented in it overall.
Test: GSK_TCMDC: Inhibition Frequency Index (IFI). The number of non-kinase HTS assays where a compound showed > 50 % inhibition, expressed as a percentage of the number of such assays in which the compound was tested
Format: functional
`Cc1ccc(F)c(OCC2CCN(c3ncc(C(=O)NC4CC4)cc3Cl)CC2)c1` gave an IFI of 17.3%.
With `Cc1cc(OCC2CCN(c3ncc(C(=O)NC4CC4)cc3Cl)CC2)ccc1F` the IFI was 9.8%.
For `Cc1ccc(OCC2CCN(c3ncc(C(=O)NC4CC4)cc3Cl)CC2)cc1`, the IFI was 0%.
For `CN1CCC(NCc2cccc(-c3cccc(S(=O)(=O)NCc4ccccc4)c3)c2)CC1`, the IFI was 11.2%.
Work on `CCN(CC)CCOc1ccc(NC(=O)c2oc3ccccc3c2C=Cc2ccccc2)cc1` yielded an IFI of 18.5%.
For `CCN(CC)CCOc1ccc(C(O)(C#CC(O)(c2ccccc2)c2ccc(OCCN(CC)CC)cc2)c2ccccc2)cc1` (stereo not drawn), the IFI was 6.52%.
Compound `CCN(CC)CCNC(=O)c1ccc(NC(=O)c2oc3c(Cl)cccc3c2C)cc1` has an IFI of 4.76%.
Work on `COC(=O)c1cccc(CNCc2ccc(-c3ccc(-c4nc5cccc(C)c5[nH]4)s3)cc2)c1` yielded an IFI of 7.55%.
For `CN1CCN(CCCN(Cc2cccc(-c3cccc(CNCc4ccc5c(c4)OCO5)c3)c2)C(=O)CCC2CCCC2)CC1`, the IFI was 10.9%.
With `CC(C)C[C@H](NC(=O)c1cc2ccccc2s1)C(=O)N[C@H]1CCN(Cc2ccc(I)c(OC3CCN(C)C3)c2)C1` (stereo partly drawn) the IFI was 16.7%.
Work on `O=C(Nc1ccc2ccccc2c1)c1ccc(CN2CCC(Cc3ccccc3)CC2)cc1` yielded an IFI of 6.21%.
`CCCOc1cc2c(cc1OCCC)C(C=Cc1ccc(Cl)cc1Cl)=NC(C)C2` (stereo not drawn) gave an IFI of 19%.
Compound `CCCCOc1cc2c(cc1OCC)C(C=Cc1ccc(Cl)cc1Cl)=NCC2` has an IFI of 6.67%.
Work on `C/C=C/C=C/C1=NCCc2cc(OCCC)ccc21` yielded an IFI of 8.76%.
With `COc1ccc(CNCCc2cccs2)cc1-c1cccc(S(=O)(=O)NCCN2CCCC2)c1` the IFI was 9.8%.
In the case of `C=CCN(C(=O)c1ccc(Cl)c([N+](=O)[O-])c1)c1nc(-c2ccccc2)cs1`, the IFI is reported as 3.39%.
For `Nc1ccc(-c2ccc(NC(=O)Nc3cc(C(F)(F)F)ccc3F)cc2)cn1`, the IFI was 1.32%.
Compound `Nc1ncc(-c2ccc(NC(=O)Nc3cc(C(F)(F)F)ccc3F)cc2)c(N)n1` has an IFI of 0%.
With `Nc1nccc2ccc(-c3ccc(NC(=O)Nc4cc(C(F)(F)F)ccc4F)cc3)cc12` the IFI was 20.2%.
`Cc1[nH]c(C)c(-c2ccc(Oc3ccccc3)cc2)c(=O)c1Br` showed an IFI of 6.11%.
For `Cc1nc(-c2cccc(Nc3nccc(NCC(O)c4cccc(C(F)(F)F)c4)n3)c2)cs1` (stereo not drawn), the IFI was 11%.
`Cc1nc(-c2cccc(Nc3nccc(NCC(O)c4ccccc4)n3)c2)cs1` (stereo not drawn) showed an IFI of 24.1%.
With `Cc1nc(-c2cccc(Nc3nccc(NCC(O)c4ccccc4C(F)(F)F)n3)c2)cs1` (stereo not drawn) the IFI was 22.8%.
In the case of `Cc1cccc(C(O)CNc2ccnc(Nc3cccc(-c4csc(C)n4)c3)n2)c1` (stereo not drawn), the IFI is reported as 13.6%.
`Cc1ccc(C(O)CNc2ccnc(Nc3cccc(-c4csc(C)n4)c3)n2)cc1` (stereo not drawn) showed an IFI of 8.74%.
Work on `Cc1nc(-c2cccc(Nc3nccc(NCC(O)c4ccccc4C)n3)c2)cs1` (stereo not drawn) yielded an IFI of 13.6%.
Work on `Cc1[nH]c(C)c(-c2ccc(-c3ccc(Cl)cc3)cc2)c(=O)c1Cl` yielded an IFI of 0.76%.
For `COc1ccc(CNCc2ccc(-c3cccc(-c4nc5cc(C(F)(F)F)ccc5[nH]4)c3)cc2)cc1`, the IFI was 14.3%.
In the case of `CCCCc1cc(O)c2c(c1)OC(C)(C)C=C2C1=CCN(Cc2ccccc2)CC1`, the IFI is reported as 1.43%.
Work on `Oc1ccc2nc(NCCCc3ccccc3)nc(NCCCc3ccccc3)c2c1` yielded an IFI of 10.9%.
`COc1ccc(NC(=O)Nc2ccc(C)c(-c3ccc(C(=O)Nc4ccncc4)cc3)c2)cc1` showed an IFI of 25.4%.
`COc1cccc(NC(=O)Nc2ccc(-c3oc(C(=O)NCC(c4ccccc4)N(C)C)cc3-c3ccncc3)cc2)c1` (stereo not drawn) showed an IFI of 6.85%.
In the case of `COc1ccc(C(=O)Nc2ccc(Cl)cc2C(=O)Nc2ccncc2)cc1`, the IFI is reported as 1.35%.
For `COc1cccc(NC(=O)Nc2ccc(C)c(-c3ccc(C(=O)Nc4ccncc4)cc3)c2)c1`, the IFI was 26.8%.
Work on `COc1cccc(NC(=O)c2cc(Br)cc(N3CCN(c4ccncc4)CC3)c2)c1` yielded an IFI of 12.5%.
In the case of `COc1ccc(NC(=O)Nc2ccc(C)c(-c3ccc(C(=O)NCCN4CCCC4)cc3)c2)cc1`, the IFI is reported as 0%.
`CN1CCN(c2ccc(Nc3c(C(N)=O)cnc4cc(-c5ccoc5)ccc34)cc2)CC1` gave an IFI of 4.73%.
In the case of `OC1=C2C(=Nc3ccccc3SC2c2cccs2)c2ccccc21` (stereo not drawn), the IFI is reported as 3.5%.
In the case of `COc1ccccc1-c1ccc(C(=O)NCC2CCCN(Cc3cccc(C(F)(F)F)c3)C2)s1` (stereo not drawn), the IFI is reported as 3.7%.
`Nc1nc(N)c2c(ccc3c2ccn3Cc2ccc3c(c2)OCO3)n1` showed an IFI of 6.67%.
`Fc1ccccc1C=NNc1ccnc2cc(Cl)ccc12` gave an IFI of 1.48%.
In the case of `CC(C)c1ccc(C=CC(=O)N2CCC(CCN3CCC(c4c[nH]c5ccccc45)CC3)CC2)cc1`, the IFI is reported as 7.19%.
Work on `N#Cc1cccc(Nc2nccc(NCC(O)c3ccccc3C(F)(F)F)n2)c1` (stereo not drawn) yielded an IFI of 19.2%.
Compound `N#Cc1cccc(Nc2nccc(NCC(O)c3cccc(C(F)(F)F)c3)n2)c1` (stereo not drawn) has an IFI of 10.4%.
In the case of `N#Cc1cccc(Nc2nccc(NCC(O)c3ccc(C(F)(F)F)cc3)n2)c1` (stereo not drawn), the IFI is reported as 20.4%.
Compound `OC(CNc1ccnc(Nc2cccc(Cl)c2)n1)c1ccccc1C(F)(F)F` (stereo not drawn) has an IFI of 20.4%.
For `OC(CNc1ccnc(Nc2cccc(Cl)c2)n1)c1cccc(C(F)(F)F)c1` (stereo not drawn), the IFI was 13.3%.
In the case of `OC(CNc1ccnc(Nc2ccccc2)n1)c1ccc(C(F)(F)F)cc1` (stereo not drawn), the IFI is reported as 8.08%.
Compound `OC(CNc1ccnc(Nc2ccc(Cl)cc2)n1)c1ccccc1C(F)(F)F` (stereo not drawn) has an IFI of 14.4%.
With `OC(CNc1ccnc(Nc2cccc(Cl)c2)n1)c1ccc(C(F)(F)F)cc1` (stereo not drawn) the IFI was 11%.
`Cc1ccccc1C(O)CNc1ccnc(Nc2cccc(C#N)c2)n1` (stereo not drawn) showed an IFI of 7.69%.
`CNCCNCc1cccc(-c2ccc(-c3nc4cc(C(F)(F)F)ccc4[nH]3)s2)c1` gave an IFI of 8%.
Compound `O=C(Nc1ccc(-c2cccc(-c3nc4cc(C(F)(F)F)ccc4[nH]3)c2)cc1)c1ccoc1` has an IFI of 7.08%.
Compound `Cc1cc(NCCC(=O)NCCc2ccccc2)nc(NCCc2ccc(F)cc2)n1` has an IFI of 4.55%.
Compound `CC(Cc1ccc(OCCN2CCN(c3cccc(Cl)c3)CC2)cc1)NCC(O)c1cccc(Cl)c1` (stereo not drawn) has an IFI of 16.4%.
`Fc1ccc2[nH]c3c(NCCCN4CCOCC4)ncnc3c2c1` showed an IFI of 0%.
`Cc1cc(NCCC(=O)NCCOc2ccccc2)nc(NCCOc2ccccc2)n1` showed an IFI of 4.88%.
`CS(=O)(=O)c1ccc2c(c1)CCN(CCC1CCC(NC(=O)C(=Cc3ccc(Cl)cc3Cl)c3ccc(-c4ccccc4)cc3)CC1)CC2` (stereo not drawn) gave an IFI of 5.48%.
With `CS(=O)(=O)CCNCc1nc(-c2ccc3c(=O)[nH]cnc3c2)cs1` the IFI was 22.6%.
`N#Cc1ccc(CN2CCCN(Cc3cccc(NC(=O)c4ccc(-c5ccccc5)cc4)c3)CC2)cc1` gave an IFI of 8.28%.
`CN/C(=N\O)NCCN(C)C` gave an IFI of 1.43%.
In the case of `CC(C)(C)c1ccc(-c2cc(C(=O)N[C@@H](CO)C(=O)O)on2)cc1.CC(C)(C)c1ccc(-c2nocc2C(=O)N[C@@H](CO)C(=O)O)cc1`, the IFI is reported as 0%.
Work on `O=C(Nc1cccc(CN2CCCN(CCc3ccccc3)CC2)c1)c1ccc(Cl)c(Cl)c1` yielded an IFI of 3.36%.
`CN(C)CC(=O)Nc1ccc(-c2ccc3ccnc(N)c3c2)cc1` showed an IFI of 7.95%.
For `CC(C)NCc1ccc(OCc2cccc(COc3ccc(CNC(C)C)cc3I)c2)c(I)c1`, the IFI was 17.6%.
In the case of `CN(C)CCNc1ncnc2c1[nH]c1ccc(Cl)cc12`, the IFI is reported as 0%.
`Cc1ccc2[nH]c(-c3ccccc3)cc(=NN=Cc3cccnc3)c2c1` gave an IFI of 1.52%.
For `COc1cccc2c(NN=Cc3cccc(Cl)c3)ccnc12`, the IFI was 3.62%.
`CCCCNC(=N)Nc1ccc(OCCCOc2ccc(NC(=N)NCCCC)cc2)cc1` gave an IFI of 2.99%.
Work on `Cc1cc(=O)c(-c2ccc(Oc3cccc(OC(F)(F)F)c3)cc2)c(C)[nH]1` yielded an IFI of 3.76%.
In the case of `N=C(N)Nc1ccc(OCCCCCOc2ccc(NC(=N)N)cc2)cc1`, the IFI is reported as 3.13%.
For `COc1ccc2ccccc2c1CCCCN1CCN(CC(c2ccc(F)cc2)N2CCC2)CC1` (stereo not drawn), the IFI was 18.4%.
For `COc1ccc(CNc2ncnc3c2[nH]c2ccc(F)cc23)cc1`, the IFI was 17.2%.
Compound `CC(C)COc1ccc(Cl)cc1Cc1nc(-c2nc3ccc(CN4CCN(C)CC4)cc3[nH]2)co1` has an IFI of 5.81%.
With `CC(C)COc1ccc(Cl)cc1Cc1ccc(-c2nc3cnc4ccccc4c3[nH]2)o1` the IFI was 7.23%.
`CC(C)C(C(=O)Nc1ccc2c(c1)OCO2)c1ccc(Cl)cc1` (stereo not drawn) gave an IFI of 9.18%.
For `Cc1cnc(C(=O)Nc2ccc3c(c2)CCCN(Cc2c[nH]c4cnccc24)C3)cn1`, the IFI was 0%.
In the case of `CS(=O)(=O)c1ccc2c(c1)CCN(CCC1CCC(NC(=O)c3cc4cccc(Br)c4[nH]3)CC1)CC2` (stereo not drawn), the IFI is reported as 7.59%.
`Cc1ccc2c(c1)c(C1CCN(C(=O)c3ccc([N+](=O)[O-])o3)CC1)cn2C` gave an IFI of 4.35%.
`CC(C)N1CCN(C(CN2CCN(CCCOc3cccc(-c4ccccc4)c3)CC2)c2ccc(F)cc2)CC1` (stereo not drawn) gave an IFI of 16%.
`c1ccc(CNCc2cccc(-c3ccc(-c4nc5ccccc5[nH]4)s3)c2)cc1` gave an IFI of 3.92%.
With `c1ccc2c(CNCCCN3CCN(CCCNCc4c5ccccc5cc5ccccc45)CC3)c3ccccc3cc2c1` the IFI was 15.3%.
Work on `O=C(/C=C/c1ccc(C(F)(F)F)cc1)NCCCCCN1CCCN(C(=O)Nc2ccc(Cl)c(C(F)(F)F)c2)CC1` yielded an IFI of 18.8%.
Compound `CC[C@H](C)CNCc1ccc(OCc2cccc(COc3ccc(CNC[C@@H](C)CC)cc3I)c2)c(I)c1` has an IFI of 15.3%.
Compound `O=C(CCC1CCCCC1)NCCNc1cccc2ccccc12` has an IFI of 1.47%.
Compound `CS(=O)(=O)CCNCc1nc(-c2ccc3c(Nc4ccc(Cl)cc4F)ccnc3c2)cs1` has an IFI of 7.69%.
`CCCc1ccc(S(=O)(=O)Nc2ccc3c(c2)CCC3)cc1` gave an IFI of 2.26%.
Work on `CC(C)N1CCN(C(CN2CCN(CCCOc3ccccc3-c3ccccc3)CC2)c2ccc(F)cc2)CC1` (stereo not drawn) yielded an IFI of 13.5%.
`N=C(NCCCCC1CCCCC1)c1cccc(C(=N)NCCCCC2CCCCC2)n1` gave an IFI of 19.9%.
`COc1ccc(N2CCN(CCCCNC(=O)c3ccc(NC(=O)c4cc(C(F)(F)F)cc(C(F)(F)F)c4)cc3)CC2)cc1OC` gave an IFI of 3.51%.
For `O=C(Oc1ccc(Cl)cc1C(=O)Nc1ccc([N+](=O)[O-])cc1Cl)c1ccccc1`, the IFI was 22.4%.
`COC(=O)c1cccc(CNCc2ccc(-c3ccc(-c4nc5cc(C(F)(F)F)ccc5[nH]4)s3)cc2)c1` showed an IFI of 11.5%.
For `COc1ccccc1CCNc1ncnc2c1[nH]c1ccc(F)cc12`, the IFI was 20.5%.
`CC(=O)c1ccc2nc[nH]c(=O)c2c1` gave an IFI of 26.1%.
In the case of `COc1ccccc1CCNc1nc(C)cc(N[C@@H](Cc2ccccc2)C(=O)NCc2cccs2)n1`, the IFI is reported as 9.76%.
`CN(C)CCCNc1ncnc2c1[nH]c1ccc(F)cc12` showed an IFI of 2.14%.
In the case of `CCCCCCNC(=N)c1ccc(OCCCCCOc2ccc(C(=N)NCCCCCC)cc2)cc1`, the IFI is reported as 12.3%.
For `CNCc1cccc2nc(-c3ccc(Cc4cc(Cl)ccc4OCC(C)C)o3)[nH]c12`, the IFI was 16.7%.
Work on `CCn1c(-c2nonc2N)nc2c(-c3cccc(NC(=O)Nc4ccccc4OC)c3)ncc(OCCCN)c21` yielded an IFI of 20.5%.
With `COc1c(C2CCN(CCCCNC(=O)c3ccc(-c4ccc(Cl)cc4)c(O)c3)CC2)ccc2c1CCCC2` the IFI was 9.09%.
`CC(Cc1ccc(OCCN2CCN(c3cccc(Cl)c3)CC2)cc1)NCC(O)c1cccc(C(F)(F)F)c1` (stereo not drawn) showed an IFI of 17.2%.
For `COc1c(C2CCN(CCN3CCC(CNC(=O)c4ccc(-c5ccc(C#N)cc5)cc4)CC3)CC2)ccc2c1CCCC2`, the IFI was 16.2%.
`Cc1c(N=O)cc(C(C)(C)C)c(O)c1C(=O)Nc1ccc([N+](=O)[O-])cc1Cl` showed an IFI of 25.2%.
